Assay results published in PubChem BioAssay (Tox21).
“And” between values parts separate entries of the source, which are not always exact repeats. Identical values can stand only once. Results filed as inconclusive are left out. Where a call stands in place of a potency, no number is given. The source made the active and inactive calls. Calls follow the shape of the dose curve; as a rule, active = well fitted cell-killing curve with a large enough effect in the repeat runs; inconclusive = weak or mixed curves, or effect the other way; inactive = flat fitted curve, though single readings scatter.

Assay: qHTS assay to identify small molecule agonists of the constitutive androstane receptor (CAR) signaling pathway - cell viability counter screen (AID 1224836); also: nearly all actives have a fitted effect of over 45% in size
Settings: HepG2-CYP2B6-hCAR viability, CellTiter-Fluor, 23 h, PK11195 added to every well; series mostly up to 92.4 µM
Excerpt: U.S. Tox21 Program National Center for Advancing Translational Sciences [NCATS] NIH Chemical Genomics Center [NCGC] U.S. Environmental Protection Agency [EPA] National Institutes of Environmental Health Sciences [NIEHS] National Toxicology Program [NTP] U.S. Food and Drug Administration [FDA] Tox21 Assay Overview: The constitutive androstane receptor (CAR) is a nuclear receptor which regulates multiple drug metabolizing enzymes (DMEs) and transporters. Activating CAR will generally increase the transcription and subsequent translation of CYP2B6 and CYP3A4. These two DMEs represent about 50% of the drug metabolizing potential in the body. […] Recently, there have also been studies performed indicating CARs role in energy metabolism and cancer therapy. Therefore, inducing CARs activity could have a potential effect on diabetes and cancer. Identifying environmental toxins and compounds which modulate CAR, through the use of the Tox21 10K compound collection, will be an important step in determining the toxicity and potential therapeutic effects these factors will have on the human body. To differentiate true CAR agonists from cytotoxic substances, the assay is multiplexed with a cell viability assay.
Tox21 Assay Protocol Summary: A double-stable (hCAR and CYP2B6-2.2kb) transfected cell line, derived from human hepatoma (HepG2) cells, was utilized for the duration of the quantitative high-throughput screens. The HepG2-CYP2B6-hCAR cells were dispensed at 2500 cells/4 uL/well in 1536-well white solid bottom plates using a Multidrop Combi. After the assay plates were incubated at 37 C/5% CO2 for 4 hrs, 23 nL of compounds at 15 concentrations (from 5-48 columns) or positive control (from 1 to 4 columns) were transferred to the assay plates using a Pintool station. One uL of PK11195 (final concentration = 0.75 uM) was added, using a Flying Reagent Dispenser, inside each well. After a 23 hr incubation period at 37 C/5% CO2, 1 uL of CellTiter-Fluor reagent was added into each well of the assay plates using a Flying Reagent Dispenser. The fluorescence intensity in the plates was then measured using a ViewLux plate reader.
Potency is read from the fitted curve at half-maximal effect.

Compound	Potency
C[N+](C)(C)CCOC(=O)C(O)(c1ccccc1)c1ccccc1	inactive
CC(Oc1cc(Cl)c(Cl)cc1Cl)C(=O)O (stereo not given)	inactive
CC(C)(C)OOC(C)(C)CCC(C)(C)OOC(C)(C)C	inactive
O=[N+]([O-])O[C@H]1CO[C@H]2[C@@H]1OC[C@H]2O[N+](=O)[O-]	inactive
CC(Cc1ccccc1)NCc1ccccc1Cl (stereo not given)	inactive
CON(C)C(=O)Nc1ccc(Cl)cc1	inactive
CCOc1cccc(C2(N3CCN(c4ccccc4)CC3)CCC(C)CC2)c1 (stereo not given)	inactive
CC1(C)[C@H](C(=O)O[C@H](C#N)c2cccc(Oc3ccccc3)c2)[C@@H]1C=C(Br)Br	inactive
Cc1ncc(C[n+]2csc(CCO)c2C)c(N)n1	inactive
CCOP(=S)(OCC)Oc1ccc(S(C)=O)cc1 (stereo not given)	inactive
C[C@]12CC[C@H]3[C@@H](CCC4=CC(=O)CC[C@@H]43)[C@@H]1CC[C@@H]2OC(=O)CCc1ccccc1	inactive
CC(C)(C)NCC(O)c1ccccc1Cl (stereo not given)	inactive
C=CCSSCC=C	inactive
CN1C[C@H](C(=O)N[C@]2(C)O[C@@]3(O)[C@@H]4CCCN4C(=O)[C@H](Cc4ccccc4)N3C2=O)C=C2c3cccc4[nH]cc(c34)C[C@H]21	inactive
CCC1CCC(=O)O1 (stereo not given)	inactive
CCCN(CCC)c1c([N+](=O)[O-])cc(C(C)C)cc1[N+](=O)[O-]	inactive
C=CCc1ccc(OC(=O)Cc2ccccc2)c(OC)c1	inactive
C=C(C)C(=O)OCCCCOC(=O)C(=C)C	inactive
CC(C)c1ccc(OP(=O)(Oc2ccc(C(C)C)cc2)Oc2ccc(C(C)C)cc2)cc1	inactive
Cc1cccc(C)c1NC1=NCCCS1	inactive

Compound	Potency
CCOC(=O)c1cn2nc(OP(=S)(OCC)OCC)cc2nc1C	inactive
CCCCCCCCn1sccc1=O	61.3 µM (active) and 25.5 µM (active)
CCC(C)(C)O	inactive
NC(=S)c1c(Cl)cccc1Cl	inactive
CCCCC(CC)COC(=O)c1c(Br)c(Br)c(Br)c(Br)c1C(=O)OCC(CC)CCCC (stereo not given)	inactive
CC(=O)NNc1ccccc1	inactive
COc1cc(CC(C)N)c(OC)cc1Br (stereo not given)	inactive
O=C([O-])c1ccccn1.O=C([O-])c1ccccn1.O=C([O-])c1ccccn1.[Cr+3]	inactive
COc1ccccc1N1CCNCC1	inactive
COC1=CC(=O)O[C@@H](/C=C/c2ccc3c(c2)OCO3)C1	inactive
N#CC1(N=NC2(C#N)CCCCC2)CCCCC1	inactive
SCc1ccccc1	inactive
CC(CC(C(N)=O)(c1ccccc1)c1ccccc1)N(C)C (stereo not given)	inactive
OCCCl	inactive
CCOC(C(=O)OCCN(C)C)(c1ccccc1)c1ccccc1	inactive
COC(=O)Cc1ccccc1	inactive
O=C(O)c1cc(Cl)ccc1Cl	inactive
CCCC1CCCCN1 (stereo not given)	inactive
NP(N)(=O)NC(=O)c1ccc(F)cc1	inactive
CN(C)N	inactive
